Compound activity: PubChem, National Center for Advancing Translational Sciences (NCATS)
The list is not random: actives were taken first. Their share in the collection is about 9%.
Lamin A splicing – LMNA splicing modulation; Potency, µM (highest dose often 46.1 µM), hits mostly inhibitors; AID 1487; HeLa LMNA splicing GFP/RFP minigene ratio, 48 h; actives 0.01% (n = 200,000); active = well fitted inhibition curve with a large enough effect in the signal ratio, with a control signal flat, not every such curve was filed as active; inconclusive = small, poorly fitted or top-dose-only effect, or effect the other way, or a change in a side signal; the % refers to the signal ratio
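S3 HeLa cells stably expressing lamin A-EGFP splicing minigene plus DsRed2, 600 cells/well, 48 h compound exposure at 37C. Laser-scanning cytometry; analysed as GFP (500-530 nm)/RFP (575-640 nm) total intensity ratio; 0.5% DMSO vehicle.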
HPGD block – blocks human HPGD enzyme activity; P15428; actives 4.3% (n = 150,000); purified HPGD, NADH fluorescence kinetic, PGE2 substrate; Potency, µM, usual class: inhibitors; active = well fitted inhibition curve with a large enough effect, not every such curve was filed as active; inconclusive = small, poorly fitted or top-dose-only effect, or another doubt; inactive = no such curve, though single readings can be large or run the other way
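20 nM HPGD preincubated 15 min at room temperature with compound in 50 mM Tris-HCl pH 8, 0.01% Tween 20. Started with 1 mM NAD+ and 30 uM prostaglandin E2; NADH fluorescence (360/450 nm) read 5 times over 30-s intervals, last minus first.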
ALDH1A1 inh – blocks purified human ALDH1A1 activity | Potency, µM (titrated, usually from 75.3 µM), most hits filed as inhibitors | actives 7.3% (n = 220,000) | P00352 | Purified ALDH1A1, NADH fluorescence, propionaldehyde substrate; active = well fitted inhibition curve with a large enough effect, not every such curve was filed as active; inconclusive = small, poorly fitted or top-dose-only effect, or another doubt; inactive = no such curve, though single readings can be large or run the other way
Target sequence (P00352 whole entry, looked up): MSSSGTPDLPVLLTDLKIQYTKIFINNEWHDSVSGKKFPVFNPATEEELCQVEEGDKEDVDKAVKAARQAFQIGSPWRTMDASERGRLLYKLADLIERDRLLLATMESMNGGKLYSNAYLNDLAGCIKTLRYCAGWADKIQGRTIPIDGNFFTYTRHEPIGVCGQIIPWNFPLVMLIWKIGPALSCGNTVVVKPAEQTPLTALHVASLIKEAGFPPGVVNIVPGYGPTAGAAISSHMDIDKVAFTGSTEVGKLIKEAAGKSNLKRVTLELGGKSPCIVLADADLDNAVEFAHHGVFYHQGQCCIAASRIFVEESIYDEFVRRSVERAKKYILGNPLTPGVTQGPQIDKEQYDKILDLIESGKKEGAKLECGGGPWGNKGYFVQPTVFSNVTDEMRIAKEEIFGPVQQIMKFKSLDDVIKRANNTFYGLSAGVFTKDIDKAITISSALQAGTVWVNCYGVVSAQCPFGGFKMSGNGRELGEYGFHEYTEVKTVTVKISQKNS
HTT cytoprotect – cytoprotection in Huntington HTT-Q103 PC12 cell model; AID 1471; Potency, µM (titrated, usually from 56.4 µM), most hits filed as activators; PC12 HTT-Q103 induced, cytoprotection, ATP luminescence, 40 h; actives 0.14% (n = 230,000); note: nearly all actives have a fitted effect of over 45% in size
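PC12 cells with ecdysone-inducible HTT exon 1 Q103-GFP, induced with 100 nM tebufenozide and co-treated with library compounds in a dose series (1536-well, 1500 cells/well). Cytoprotection read as ATP content by ATPlite luminescence.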
KinaseGlo FLuc – counter-screen: inhibitors of Kinase-Glo firefly luciferase; Q27757; Potency, µM (top dose mostly 38.3 µM), usual class: inhibitors; actives 0.28% (n = 200,000); Kinase-Glo luciferase, ATP luminescence, 8 min; note: nearly all actives have a fitted effect of over 60% in size
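Recombinant Kinase-Glo luciferase, 10 uM ATP (linear range), luciferin; imidazole pH 7.2 / KCl / MgCl2 / Tween / BSA buffer; 8 min RT; luminescence.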
HTT aggregate – mutant huntingtin aggregation inhibition | PC12 HttQ103-GFP aggregates, Acumen cytometry, 40 h | Potency, µM (top dose mostly 46.1 µM), hits mostly inhibitors | actives 1.1% (n = 220,000) | AID 1688; note: nearly all actives have a fitted effect of over 60% in size
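Huntingtin Q103 exon 1–GFP aggregates in induced PC12 cells (100 nM tebufenozide) were quantified by cytometry from lysates, with compounds dosed in titration.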
Hits are given with their value; . = inactive; ? = inconclusive; / = no result given; [ ] = remark or other dose. Unless noted, calls come from the whole dose curve; as a rule, active = well fitted curve in the direction sought with a large enough effect; inconclusive = small, poorly fitted or top-dose-only effect, or another doubt; inactive = no such curve, though single readings can be large; an effect the other way counts as inactive or inconclusive.

SMILES	Lamin A splicing	HPGD block	ALDH1A1 inh	HTT cytoprotect	KinaseGlo FLuc	HTT aggregate
COC(=O)c1ccc(Sc2ccccc2NS(=O)(=O)c2ccc(C)cc2)nc1	.	.	28µM	.	.	.
O=C(O)c1ccc(/C=N/NC(=S)NC2CCCCC2)cc1	?	/	.	.	.	.
Cc1ccc(C(=O)c2cc3ccccc3o2)cc1C	.	?	?	.	.	.
COc1cc(OC)c(OC)cc1CN1CCN(c2ccc(F)cc2)CC1	/	/	/	.[10 µM]	/	.[9.22 µM]
CC(=O)Nc1scc(-c2ccccc2)[n+]1-c1ccc(C)cc1	.	/	.	.	.	.
O=C(N=Nc1c(O)[nH]c2ccccc12)c1ccc2c(c1)OCO2	.	/	.	.	10µM	.
COc1ccc2c(c1)-c1c(ssc1=S)C(C)(C)N2C(=O)CSC1=NCCS1	?	.	.	.[10 µM]	.	11µM
COc1ccccc1NC(=O)C1=C(C)Nc2nc(CCCO)nn2C1c1ccc2c(c1)OCO2 (stereo not given)	.	?	14µM	.	.	.
CCOc1ccc(C2C(C#N)=C(N)SC(N)=C2C#N)c(OCC)c1	.	.	17.8µM	.[10 µM]	.	.
Fc1ccc(-c2nnc(-c3ccc(Cl)cc3Cl)o2)cc1	.	.	.	.	.	.
C[C@@H](C(=O)Nc1nc2ccccc2s1)N1C(=O)C2CC=CCC2C1=O (stereo not given in full)	/	/	.	/	.	.
CCNC(=S)N1CCN(CC)CC1	.	/	.	.	.	.
COc1cccc(/C=C2\SC(=S)NC2=O)c1OS(=O)(=O)c1ccc(NC(C)=O)cc1	.	25µM	?	.[10 µM]	.	.
CC(=O)N1CCc2cc(Br)cc(S(=O)(=O)NCCN3CCCCC3C)c21 (stereo not given)	.	.	.	.	.	.
CNC(=S)N1CCc2ccccc2C1	.	.	.	.[10 µM]	.	.
CC1CN(C(=S)c2cccc([N+](=O)[O-])c2)CC(C)O1 (stereo not given)	/	/	7.9µM	.	.	?
CC(C)N1CCc2c(sc(NC(=S)NC(=O)c3ccccc3)c2C#N)C1	.	?	13µM	.[10 µM]	.	.
C/C(=N\NC(=S)NC(C)C)c1ccc2c(c1)OCCO2	.	.	.	.[10 µM]	.	.
Cc1cc(-n2c(C)cc(C(=O)CSc3ncnc4ccccc34)c2C)no1	?	.	.	.	.	1.8µM
Cc1ccccc1N(CC(=O)NC(C)(C)C)C(=O)c1ccc(-c2ccccc2)[nH]1	/	/	.	.[10 µM]	.	.
C/C(=N\OC(=O)c1c(-c2c(F)cccc2Cl)noc1C)c1nccs1	/	/	?	.	.	.
COC(=O)c1sccc1NC(=O)CN(C)NS(=O)(=O)c1ccc([N+](=O)[O-])cc1	.	.	1.6µM	.	.	.
COc1ccc(NC(=O)CNc2cc(S(=O)(=O)N3CCOCC3)ccc2NCC2CCCO2)cc1 (stereo not given)	.	/	7.1µM	.	.	.
CC(OC(=O)c1cccs1)C(=O)NCc1ccco1 (stereo not given)	.	.	.	.[10 µM]	.	.
CNc1nc(-c2ccc(C(=O)N(C)C)cc2)nc2ccccc12	.	/	.	.	/	/
SMILES	Lamin A splicing	HPGD block	ALDH1A1 inh	HTT cytoprotect	KinaseGlo FLuc	HTT aggregate
CCOC(=O)CC(=O)CSc1nc(C)nc2c1oc1ccccc12	.	?	?	.	.	1.12µM
O=c1[nH]c(SCc2ccccc2F)nc2ccccc12	.	/	?	.[10 µM]	.	.[9.22 µM]
O=C(NC1CCCCC1)C(c1ccc(F)cc1)N(Cc1ccco1)C(=O)CN1C(=O)c2ccccc2S1(=O)=O (stereo not given)	.	.	.	.[10 µM]	.	22µM
CC(=O)Nc1cccc(-n2nnc(SCC(=O)Nc3ccccc3)n2)c1	/	/	?	.[10 µM]	/	.[9.22 µM]
COc1ccc2[nH]c(-c3ccc(C)cc3)cc(=O)c2c1	?	?	?	/	.	.
Cc1cc(C(=O)COC(=O)c2ccccc2Br)c(C)n1CC1CCCO1 (stereo not given)	/	/	/	.[10 µM]	/	.[9.22 µM]
CCOc1ccccc1N(CC(=O)N1CCOCC1)S(=O)(=O)c1ccc(SC)cc1	.	.	8.9µM	.[10 µM]	.	.
CCSCCc1nnc(NC(=O)Nc2cccc(C(F)(F)F)c2)s1	?	.	.	.[1.9 µM]	.	11µM
O=C(Cn1cnc2c(nnn2Cc2ccc(Cl)cc2)c1=O)OCc1ccccc1	.	13µM	13µM	.[10 µM]	.	.
COc1ccc2c(C=O)c[nH]c2c1	.	.	6.3µM	.[10 µM]	.	.
Cn1c(C(=O)N2CCCC(C(=O)NCc3ccc4c(c3)OCO4)C2)cc2sccc21 (stereo not given)	.	.	3.5µM	.	.	.
Cc1cccc(NC(=O)c2cc(S(=O)(=O)c3ccccc3)ccc2Cl)c1	.	.	?	.	.	.
Cc1noc(C)c1-c1ccc2ncnc(NCc3cccnc3)c2c1	3.98µM	/	.	.	/	/
COc1ccc2c(CC(=O)NCc3ccc4c(c3)OCO4)coc2c1	.	.	8.9µM	.[10 µM]	.	.
S=C(NCc1ccccn1)Nc1ccc(Cl)c(Cl)c1	.	16µM	11µM	.	.	.
O=C(NN=C1CCCCCC1)c1cn(-c2ccccc2)nc1-c1ccccc1	.	.	3.5µM	.[10 µM]	.	.
Cc1cccnc1NC(=S)NC(=O)/C=C/c1ccco1	.	.	?	.	.	?
O=C(CN(c1ccccc1F)S(=O)(=O)c1ccccc1)N1CCCCCC1	.	.	28µM	.	.	.
CCOc1ccccc1C(C(=O)NC1CCCC1)N(Cc1ccco1)C(=O)CNC(=O)c1ccco1 (stereo not given)	.	.	1.8µM	.[10 µM]	.	.
Cc1c(Cl)cccc1NC(=O)CNc1cccc(S(=O)(=O)N(C)C)c1	.	.	.	.[10 µM]	.	.
O=C(CNC(=O)c1ccco1)OCc1ccc(C(=O)Oc2ccccc2)cc1	.	.	?	.[10 µM]	.	.
COc1cccc(C2CC(C(F)(F)F)n3ncc(C(=O)NCc4ccco4)c3N2)c1 (stereo not given)	.	20µM	.	.[0.074 µM]	.	2.8µM
Cc1cccc(N2CCN(C(c3ccccc3)c3nnnn3C(C)(C)C)CC2)c1C (stereo not given)	.	.	?	.[10 µM]	.	?
COc1ccccc1NS(=O)(=O)c1cccc(C(=O)N/N=C2\CC(=O)CC(C)(C)C2)c1	.	.	.	.[10 µM]	.	.
S=C(NCc1cccnc1)Nc1ccc(Oc2ccccc2)cc1	?	/	31.6µM	.	.	?
CCC1(C)NC(=O)N(/N=C/c2cc(OC)c(O)c(OC)c2)C1=O (stereo not given)	/	/	10µM	.	.	.
COc1cccc(NC(=S)NC2CC3CCCC(C2)N3CC(C)C)c1 (stereo not given)	?	/	.	.[10 µM]	.	.[9.22 µM]
CN=C1S/C(=C\c2cc(C)n(-c3ccccc3F)c2C)C(=O)N1C	?	22µM	18µM	.[10 µM]	.	?
